D2 antag: D2 dopamine receptor (human) antagonism; P14416; HEK293 TREx D2 cells, calcium flux, dopamine EC80; inhibition, % at 10 µM; 340,000 compounds, 2% hits; AID 485344; in the data active means inhibition above about 30%; inactive means below that, where a call was filed
Target sequence (P14416 whole entry, looked up): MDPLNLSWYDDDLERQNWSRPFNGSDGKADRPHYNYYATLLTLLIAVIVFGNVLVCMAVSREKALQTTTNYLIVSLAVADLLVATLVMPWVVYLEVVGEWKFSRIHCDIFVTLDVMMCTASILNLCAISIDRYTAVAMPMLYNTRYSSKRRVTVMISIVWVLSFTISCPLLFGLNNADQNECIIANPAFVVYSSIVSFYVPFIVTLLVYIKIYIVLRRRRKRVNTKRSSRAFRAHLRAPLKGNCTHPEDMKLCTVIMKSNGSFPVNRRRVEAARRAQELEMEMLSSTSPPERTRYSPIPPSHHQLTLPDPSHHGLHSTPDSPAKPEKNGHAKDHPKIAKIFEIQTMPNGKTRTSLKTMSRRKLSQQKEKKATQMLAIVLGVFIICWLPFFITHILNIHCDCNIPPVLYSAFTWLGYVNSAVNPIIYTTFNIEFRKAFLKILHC
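Read-out: kinetic calcium fluorescence (1 cycle/s) in inducible HEK293 T-REx D2 cells after an EC80 dopamine addition that followed 180 s compound preincubation. Loss of the dopamine response indicates antagonism.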
D2 PAM-1: positive allosteric modulators of human D2 dopamine receptor; P14416; HEK293 T-REx D2, calcium flux, EC20 dopamine potentiation; potentiation, % at 10 µM; 340,000 compounds, 0.34% hits; AID 485347;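 active means potentiation over 3 SD above the plate norm, cut at about 30% in these data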
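Primary screen. Calcium kinetics in induced HEK293 T-REx D2 cells: compound pre-addition 180 s, EC20 dopamine, 180 s more.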
D2 ag-1: D2 dopamine receptor (human) agonism; P14416; HEK293 T-REx D2 cells, calcium flux agonist mode; activation, % at 2 µM; 340,000 compounds, 0.53% hits; AID 485358;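 active means activation over 3 SD above normal in the single-dose calcium agonist read, cut at about 30% in these data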
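HEK293 Trex D2 cells, tetracycline-induced, o/n 30 C 5% CO2; no-wash Ca dye, RT 30–90 min; 10-cycle baseline, 23 nl cpd added, kinetic Ca read 180 s; agonist hits = positive Ca response.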
D2 ag-2: agonists of human D2 dopamine receptor (beta-arrestin). P14416. DiscoveRx PathHunter D2 beta-arrestin, luminescence, 90 min; 100% = 57 uM dopamine signal. activation, % (concentration not given with the values). 360,000 compounds, 0.084% hits. AID 624465; in the data active means activation above about 40%; inconclusive means between about 15% and that limit
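DiscoveRx PathHunter D2 beta-arrestin cells (2,100/well) attached overnight, then compound-stimulated 90 min at 37 C in HBSS/10 mM HEPES/0.1% Tween-20 buffer; beta-galactosidase complementation read by luminescence after 1 h at ambient temperature. Dopamine 57 uM final (EC100) as control.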
D2 PAM-2: potentiates the human D2 dopamine receptor allosterically; DiscoveRx D2 beta-arrestin cells, luminescence, 90 min; 100% = 57 uM dopamine signal; AID 624464; potentiation, % (concentration not given with the values); 360,000 compounds, 0.23% hits; P14416; in the data active means potentiation above about 50%; inconclusive means mostly about 30% to 49%
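PathHunter D2 cells, attached overnight at 37 deg C, received compound in DMSO plus dopamine at EC20 (50 nM final) for 90 min at 37 deg C. Beta-arrestin recruitment was read as luminescence after 1 h with detection reagent at ambient temperature.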
Each line names hits and unclear results; the compound was inactive in the other large screens. Hits are enriched below; roughly 2.4% of the tested compounds scored in any of these assays.

CCc1ccc(S(=O)(=O)c2nnn3c2nc(Nc2ccc(F)cc2)c2cc(Cl)ccc23)cc1	none (no result: D2 antag, D2 ag-2, D2 PAM-2)
COc1ccc(OC)c(/C=C/C(=O)N(C)CC(=O)Nc2ccc(N3CCOCC3)cc2)c1	D2 antag 40
COCCNCCOc1ccccc1-c1ccccc1	none
CCOc1ccc(/C=C/c2nc(C#N)c(N3CCN(CC)CC3)o2)cc1	none (no result: D2 antag, D2 ag-2, D2 PAM-2)
CCO[C@H]1OC(C(=O)O)=C[C@@H](c2csc3ccccc23)[C@@H]1CCCO	D2 antag 32
CCc1cccc(NC(=O)C(Cc2ccccc2)n2cccc2)c1 (stereo unspecified)	none (no result: D2 antag, D2 ag-2, D2 PAM-2)
O=C(NCCN1CCN(c2ccccc2)CC1)c1cccn2c(=O)c3cc(Cl)ccc3nc12	none
COc1cc(CN(C(=O)COc2ccccc2Cl)c2ccccn2)cc(OC)c1OC	none (no result: D2 antag, D2 ag-2, D2 PAM-2)
ClCc1csc(-c2ccc(Cl)cc2)n1	none
O=C(Cc1cccc(NC(=O)C2CCN(C(=O)C3CCC3)CC2)c1)Nc1cccc(C(=O)N2CCCCC2)c1	none (no result: D2 antag, D2 PAM-1, D2 ag-1)
N#Cc1cc(C(=O)c2ccccc2O)cn(-c2nccs2)c1=O	D2 ag-1 138.3
COc1ccccc1-c1cc(C(=O)NCc2ccc(F)cc2)no1	D2 antag 74
COc1cccc(CNc2sc3c(c2C(=O)Nc2ccc(OC)cc2OC)CCC3)c1	none (no result: D2 antag, D2 ag-2, D2 PAM-2)
CCOC(=O)c1ccc(NC(=O)CCCn2nc(C)c3sc4ccccc4c3c2=O)cc1	none (no result: D2 antag, D2 ag-2, D2 PAM-2)
N/C(=N\OC(=O)c1ccccc1Cl)c1cccnc1	D2 PAM-2 96
COc1ccc(CCNC(=S)NC2CCN(Cc3ccccc3)CC2)cc1OC	D2 antag 31.6
COc1ccc(CCNC(=O)COC(=O)c2cccs2)cc1	D2 antag 36.7
CCOC(=O)N1CCC(NC(=O)C2CCN(S(=O)(=O)c3cccc4cccnc34)CC2)CC1	D2 antag 51
CCOC(=O)c1nccnc1C(=O)Nc1cccc(C(F)(F)F)c1	D2 antag 31.9
COc1cccc(N(Cc2nnc3n2CCCCC3)C(=O)Nc2cccc(Cl)c2)c1	none (no result: D2 antag, D2 ag-2, D2 PAM-2)
CN(/N=C/c1cc([N+](=O)[O-])ccc1O)c1ccccc1	none
CCOC(=O)c1ccc(NC(=O)CSc2nnc(CNc3ccc(C)cc3)n2C)cc1	D2 PAM-2 50.2
CCN(CC)C(=O)Cn1c(=O)n(-c2ccc(Cl)cc2)c(=O)c2c3c(sc21)CCC3	none (no result: D2 antag, D2 ag-2, D2 PAM-2)
Cn1cc(CN2CCN(c3ccc(Cl)cn3)CC2)c(-c2ccccc2F)n1	none
COc1ccc(OC)c(NC(=O)CCN2CCN(C)CC2)c1	none
N/C(Cc1ccc(Cl)cc1)=N\OC(=O)c1ccc2ccccc2c1	D2 ag-2 inconclusive, D2 PAM-2 168
O=C(c1cccc(C(F)(F)F)c1)C1CCCN(Cc2cccn2-c2ncccn2)C1 (stereo unspecified)	D2 antag 32.0
Cc1ccccc1NC(=S)N1CCCC(c2nc3ccccc3[nH]2)C1 (stereo unspecified)	D2 antag 32.0
CCOC(=O)N1CCC(=NNC(=O)Cn2ccc(C(F)(F)F)n2)CC1	D2 PAM-1 33
Cc1cc2nnc(SCC(=O)N3C(C)CCCC3C)n2c(N)n1 (stereo unspecified)	D2 antag 30.4, D2 PAM-1 36.5
COC(=O)NC(=S)Nc1ccc(Oc2ccc(Cl)cc2Cl)c(Cl)c1	D2 PAM-1 36 (no result: D2 antag, D2 ag-1)
COc1ccc(OC)c(NC(=O)COCc2cc(-c3ccco3)on2)c1	none (no result: D2 antag, D2 ag-2, D2 PAM-2)
CCc1ccc(-n2nc(CO)c(C(=O)NC)n2)cc1	none (no result: D2 antag, D2 ag-2, D2 PAM-2)
Cc1ccc(NC(=O)CSc2nc3[nH]c(=O)cc(O)c3s2)c(Br)c1	D2 antag 59
O=C(NC1CCc2ccccc21)c1cc(COc2ccc(F)cc2F)on1 (stereo unspecified)	none
O=C(c1ccccc1F)N1CCCc2ccccc21	D2 PAM-1 39
O=S(=O)(NCC(c1ccco1)S(=O)(=O)c1cccs1)c1ccc(Cl)cc1 (stereo unspecified)	none (no result: D2 antag, D2 ag-2, D2 PAM-2)
C=CCN(CC=C)S(=O)(=O)c1ccc(F)cc1	D2 antag 30.9
COc1cc(Cl)cc2c1Sc1ccccc1/C2=C/CCN(C)C	D2 antag 63
COc1ccc(CN(C)C(=O)C2CSC3(C)CCC(=O)N23)cc1 (stereo unspecified)	none

Bioassay records deposited in PubChem by National Center for Advancing Translational Sciences (NCATS).
